Test results reported in PubChem BioAssay.
Active and inactive are the calls of the source. No stated cut-off is given here; in the data, active means fold change permeability below about 0.7 or above about 1.3; inactive means in between.

Test: compounds altering in vitro BBB leakiness – cell-based, FITC-avidin fluorescence, HTS, primary screen (AID 1963498); further: test concentration not given here
Conditions: brain endothelial barrier, actives lie on both sides
In the case of `O=C(O)c1cc(=O)cc(C(=O)O)[nH]1`, the fold change permeability is reported as 0.8 (inactive).
In the case of `O=c1cc(-c2cccc3c2Sc2ccccc2S3)oc(N2CCOCC2)c1`, the fold change permeability is reported as 1 (inactive).
For `OC[C@H]1O[C@@H](n2cnc3c(NC4CCCCC4)ncnc32)[C@H](O)[C@@H]1O`, the fold change permeability was 1.2 (inactive).
For `O=c1c(O)c(-c2cc(O)c(O)c(O)c2)oc2cc(O)cc(O)c12`, the fold change permeability was 0.7 (active).
For `C=C(C)C1CC=C(C(=O)O)CC1` (centres undefined), the fold change permeability was 0.9 (inactive).
In the case of `N[C@H](C(=O)O)[C@H](O)C(=O)O`, the fold change permeability is reported as 0.9 (inactive).
For `NC(=O)c1ccc(OCCCN2C[C@H]3CCC[C@H]3C2)cc1`, the fold change permeability was 0.8 (inactive).
In the case of `C=CC[C@H](N)C(=O)O`, the fold change permeability is reported as 1 (inactive).
For `CC(=O)[C@]1(O)Cc2c(O)c3c(c(O)c2[C@@H](O[C@H]2C[C@H](N)[C@H](O)[C@H](C)O2)C1)C(=O)c1ccccc1C3=O`, the fold change permeability was 3.4 (active).
In the case of `COc1ccc(C2(CNC(=O)c3ccc(NC(=O)c4ccco4)cc3)CCOCC2)cc1`, the fold change permeability is reported as 0.7 (active).
In the case of `CCOC(=O)C1=C(C)NC(C)=C(C(=O)OC)C1c1cccc(Cl)c1Cl` (centres undefined), the fold change permeability is reported as 1.2 (inactive).
In the case of `CCCCNc1ccc(C(=O)OCCN(C)C)cc1`, the fold change permeability is reported as 1.8 (active).
In the case of `COc1ccccc1N1CCN(CCCNc2c(C)c(=O)n(C)c(=O)n2C)CC1`, the fold change permeability is reported as 1.5 (active).
In the case of `CCCCS(=N)(=O)CCC(N)C(=O)O` (centres undefined), the fold change permeability is reported as 1.1 (inactive).
For `Cc1cccc(C2CN(C)CCc3c2cc(O)c(O)c3Cl)c1` (centres undefined), the fold change permeability was 0.7 (active).
With `CCC(=O)Nc1cccc(Oc2nc(Nc3ccc(N4CCN(C)CC4)cc3OC)ncc2Cl)c1` the fold change permeability was 1.2 (inactive).
In the case of `Cc1ccc(S(=O)(=O)NC(=O)NN2CCCCCC2)cc1`, the fold change permeability is reported as 1 (inactive).
For `C[C@]12CC[C@@H]3c4ccc(O)cc4CC[C@H]3[C@@H]1[C@@H](O)[C@@H](O)[C@@H]2O`, the fold change permeability was 0.8 (inactive).
For `N[C@@H](COP(=O)(O)O)C(=O)O`, the fold change permeability was 1 (inactive).
In the case of `Cc1cc(CN)cc(C)c1NC(=O)c1ccc(-c2cc(Cl)ccc2Cl)o1`, the fold change permeability is reported as 1.5 (active).
With `C/C(O)=C(\C#N)C(=O)Nc1ccc(C(F)(F)F)cc1` the fold change permeability was 1.2 (inactive).
With `NC(=O)OCC(COC(N)=O)c1ccccc1` the fold change permeability was 0.8 (inactive).
In the case of `CC(=O)C(C)=O`, the fold change permeability is reported as 1.1 (inactive).
With `CCN(CC)CCOc1ccc(/C(=C(/Cl)c2ccccc2)c2ccccc2)cc1` the fold change permeability was 1.2 (inactive).
In the case of `CN(C)c1ccccc1CN1CCCN(Cc2ccccc2N(C)C)C1c1ccncc1`, the fold change permeability is reported as 1.1 (inactive).
For `CC(C)(C)C(=O)Oc1ccc(S(=O)(=O)Nc2ccccc2C(=O)NCC(=O)O)cc1`, the fold change permeability was 0.7 (active).
With `CO/N=C(\C(=O)N[C@@H]1C(=O)N2C(C(=O)O)=C(COC(C)=O)CS[C@H]12)c1csc(N)n1` (stereo in doubt) the fold change permeability was 0.8 (inactive).
With `CN(C)CCCN1c2ccccc2CCc2ccc(Cl)cc21` the fold change permeability was 1.1 (inactive).
With `COc1ccc(CC(C)NCC(O)c2ccc(O)c(NC=O)c2)cc1` (centres undefined) the fold change permeability was 0.9 (inactive).
With `C[C@H](C#Cc1ccc(Cc2ccc(F)cc2)s1)N(O)C(N)=O` the fold change permeability was 1.1 (inactive).
With `NC(N)=NC(N)=Nc1ccccc1` the fold change permeability was 0.9 (inactive).
In the case of `COc1ccc2[nH]c([S@@](=O)Cc3ncc(C)c(OC)c3C)nc2c1`, the fold change permeability is reported as 0.9 (inactive).
With `N#CC(=C(/N)Sc1ccccc1N)/C(C#N)=C(\N)Sc1ccccc1N` the fold change permeability was 1.6 (active).
In the case of `CN=c1nc(-c2ccccc2)n(-c2ccccc2)s1`, the fold change permeability is reported as 2.1 (active).
In the case of `CCCCn1c(-c2ccccc2)nc(-c2ccccc2)c1CN(Cc1ccc2c(c1)OCO2)Cc1ccc2c(c1)OCO2`, the fold change permeability is reported as 1.3 (active).
With `CC[C@H](NC(=O)c1c(C)c(-c2ccccc2)nc2ccccc12)c1ccccc1` the fold change permeability was 1 (inactive).
With `Cn1c(=O)c2c(nc(/C=C/c3cccc(Cl)c3)n2C)n(C)c1=O` the fold change permeability was 1.6 (active).
With `NCCCCN` the fold change permeability was 0.9 (inactive).
In the case of `O=C(O)CN(CCOCCOCCN(CC(=O)O)CC(=O)O)CC(=O)O`, the fold change permeability is reported as 0.8 (inactive).
